Out of some 290,000 compounds screened, about 3,000 (1%) were called active. Rule as the data show it: active = inhibition mostly above about 36% (no sharp cut-off); inactive = mostly below about 34%. The list comes from a sample in which actives are over-represented; it also holds similar structures and randomly drawn compounds.
assay: inhibition of NOD1-driven NF-kB reporter – cell-based, luminescence, uHTS, primary screen (AID 1578); details: NOD1-driven NF-kB luciferase reporter cells, at 4 µM, stronger effect = higher value;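 also: HEK-293T reporter cells stimulated with the NOD1 agonist gamma-tri-DAP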

SMILES | inhibition
N#Cc1ccc(OCC(O)CS(=O)(=O)c2ccccc2)cc1 (stereo not given) | -22.8% (inactive)
Cc1ccc2nc(N3CCN(c4cccc(C)c4C)CC3)c3nnnn3c2c1 | 6.9% (inactive)
O=C(Sc1nnc(-c2ccccc2)o1)N1c2ccccc2Sc2ccccc21 | -37.4% (inactive)
O=C(NNC1=Nc2cccc3cccc1c23)c1ccc(Br)cc1 | 85.4% (active)
Cc1ccc(CNC(=O)c2ccccc2NS(=O)(=O)c2ccc(Cl)nc2)cc1 | 5.6% (inactive)
CCn1ccnc1[C@@H]1C[C@H]2CN(c3ccccc3OC)C(=O)[C@]23CCCN13 | -22.3% (inactive)
CCOC(=O)N1CCN(S(=O)(=O)N2CCCC(C(=O)NCCc3ccccc3)C2)CC1 (stereo not given) | -26.5% (inactive)
Cc1ccc(S(=O)(=O)N[C@@H](Cc2ccccc2)C(=O)CCl)cc1 | 87.7% (active)
O=C(O)c1ccc(N/N=C/c2cccc(F)c2)cc1 | -22.9% (inactive)
CCN(CC)C(=S)SCC(=O)Nc1nc(-c2ccccc2)c(-c2ccccc2)o1 | 72.2% (active)
CCCCCCC1CC(=O)NC(=S)N1 (stereo not given) | -3% (inactive)
COc1ccc2[nH]c(=O)c(CN(CC3CCCO3)C(=S)Nc3cccc(C)c3)cc2c1 (stereo not given) | 46.6% (active)
O=C1/C(=C/c2ccc(F)cc2)CCC1C1CCCC1 (stereo not given) | -42.1% (inactive)
Cc1ccnc(NC(=O)c2cc(-n3cnnc3)ccc2Cl)c1 | -27% (inactive)
Cc1ccc(S(=O)(=O)Nc2cccc(C(=O)Nc3cc(C)ccn3)c2)cc1 | -15.9% (inactive)
CCCNC(=O)c1ccc(N2CCC3(CC2)CC(c2ccccc2)=NO3)c(NC(=O)c2ccccc2)c1 | 21.3% (inactive)
CCOc1ncccc1C(=O)Nc1nnc(C)s1 | -28.7% (inactive)
O=C(NC(=S)NCc1ccccc1)C1CCCCC1 | 11.8% (inactive)
CCNC(=S)Nc1cccc(F)c1C | -29.3% (inactive)
Cc1ccc2[nH]c3c(c2c1)CCCC3NC(=O)CCl (stereo not given) | 70% (active)
OC(COC(c1ccc(Cl)cc1)c1ccc(Cl)cc1)CN1CCCC1 (stereo not given) | -28.8% (inactive)
CCCNC(=O)COC(=O)CCC(=O)c1cccs1 | -7.8% (inactive)
COc1ccc(OCC(=O)Nc2ccc(S(=O)(=O)N3CCCCCC3)cc2)cc1 | -7.8% (inactive)
COc1ccccc1NS(=O)(=O)c1cc(NC(=O)c2cc(=O)[nH]c3ccccc23)ccc1N1CCOCC1 | 0.5% (inactive)
COc1ccc(CCNC(=O)C2CCN(S(=O)(=O)c3ccc(OC)cc3)CC2)cc1 | 17.9% (inactive)

SMILES | inhibition
Cc1csc(NC(=O)c2ccc(N3CCCC3=O)cc2)n1 | 39.5% (active)
CC(Cc1ccccc1)C(=O)NCc1ccncc1 (stereo not given) | -26.7% (inactive)
c1ccc(Nc2nc(-c3cccs3)cs2)nc1 | -50.9% (inactive)
Cc1nn(-c2ccccc2)nc1C(=O)NNC(=O)c1ccc(C(F)(F)F)cc1 | -5.6% (inactive)
CCc1ccn2cc(-c3cc(-c4ccccc4)no3)nc2c1 | 45.6% (active)
CC(=O)C1=C(O)C(=O)N(c2nccs2)C1c1ccccc1 (stereo not given) | -8.5% (inactive)
Cc1ccc(N=Nc2c(N)[nH]n3c(=O)cc(-c4ccccc4)nc23)cc1 | 76% (active)
Cc1ccc(C2N(c3cccc(Cl)c3)C(=O)N3CCCN23)cc1 (stereo not given) | 4.2% (inactive)
COc1ccc(CCn2ccc(O)c(Cc3ccc(Cl)cc3)c2=O)cc1OC | 3.1% (inactive)
O=C(NCCCn1ccnc1)/C(=C\c1cccnc1)NC(=O)c1ccco1 | -5.2% (inactive)
CCOC(=O)C1CCN(S(=O)(=O)c2ccc3c(c2)CCN3C(C)=O)CC1 | 6.1% (inactive)
CC1=CS/C(=C(/C#N)C(=O)NCc2ccco2)N1c1ccccc1 | 4% (inactive)
Cc1ccc(C(=O)/C=C/c2cc(Br)cc(Br)c2O)o1 | 89.5% (active)
CCC(NC(=O)c1ccccc1NC(=O)c1ccccc1)C(=O)NNC(=O)c1cccnc1 (stereo not given) | -7.6% (inactive)
COc1ccc2[nH]c(=O)c(CN(CC3CCCO3)C(=S)Nc3ccccc3)cc2c1 (stereo not given) | -31.7% (inactive)
ClCc1cc2ccccc2nc1Cl | -27% (inactive)
CCC(C)(C)NC(=O)C(c1ccc(OC)cc1)N(C(=O)CCC(=O)Nc1cc(C)on1)c1ccc(F)cc1 (stereo not given) | -11.7% (inactive)
CN1C(=O)c2cccc(NC(=O)C3CCCCC3)c2C1=O | -4% (inactive)
CC1=C(C)C(=O)C(N2CCOCC2)=CC1=O | -11.2% (inactive)
c1ccc(SCc2cn(C[C@H]3CC[C@@H]([C@@H]4CC[C@H](Cn5cc(CSc6ccccc6)nn5)O4)O3)nn2)cc1 | 22.8% (inactive)
CC(C)(C)NC(=O)CSc1nc2[nH]ncc2c(=O)[nH]1 | -22.7% (inactive)
CCOc1cc(C(c2c(C)[nH][nH]c2=O)c2c(C)[nH][nH]c2=O)cc(Cl)c1O | 7.7% (inactive)
COc1ccc(CCNC(=O)CSc2nnc(CNC(=O)c3ccccc3F)o2)cc1OC | -6.3% (inactive)
Cc1ccc(C2CC(c3cccs3)=NN2C(=O)CCl)cc1 (stereo not given) | 95.3% (active)
Cc1cc(OCC(=O)NCCc2cccc(F)c2)c2c(C)cc(=O)oc2c1 | 21.7% (inactive)

SMILES | inhibition
COC(=O)C1=C(C(=O)OC)[C@@H]2N(C)c3ccccc3[C@@]23C[C@@H](CO)N(C(=O)NCCBr)C3=N1 | -2.6% (inactive)
Cc1ccccc1N1C(=O)CC(c2c[nH]c3ccccc23)C1=O (stereo not given) | -3.6% (inactive)
CCCCCCC(=O)Nc1ccc(Cl)cn1 | -24.4% (inactive)
CC1(C)CC(=O)C2=C(C1)Nc1ccccc1N=C2 | 59.6% (active)
O=C(O)CSCC(=O)N1N=C2/C(=C/c3ccccc3)CCCC2C1c1ccccc1 (stereo not given) | -13.2% (inactive)
COc1ccccc1N1Cc2ccc(OC)c(OC)c2C1=O | -5.2% (inactive)
Cn1c2ccccc2c(=O)c2cc(C#CC3(O)CCCCC3)ccc21 | 35% (inactive)
O=C1OCCC1Sc1nnc(-c2ccccc2)o1 (stereo not given) | 0.8% (inactive)
CC(C)C(NC(=O)c1ccc(F)cc1)C(=O)NCC1CCCO1 (stereo not given) | -6.2% (inactive)
COCCN1CCN(C(=O)C2CCC(=O)N(Cc3ccccc3F)C2)CC1 (stereo not given) | -13.9% (inactive)
COc1ccc(Cl)cc1NC(=S)NCCc1c[nH]c2ccccc12 | -12.7% (inactive)
O=C(CSc1nccc(=O)[nH]1)NC1CCCC1 | -1.9% (inactive)
Cc1cc(C(=O)CSc2nc(N)cc(=O)[nH]2)c(C)n1-c1ccc(OC(F)F)cc1 | 45.3% (active)
O=C1c2ccccc2C2=Nc3ccccc3SC(c3ccc(Cl)cc3)C12 (stereo not given) | 74.7% (active)
C=CCNC(=O)c1ccccc1NC(=O)COc1ccccc1 | 27.8% (inactive)
CC(=O)Nc1ccc(NC(=O)c2nc(S(=O)(=O)Cc3ccccc3)ncc2Cl)cc1 | 11.7% (inactive)
CC(C)c1ccc2c(c1)c(SC(C)(C)C)c(CC(C)(C)C(=O)O)n2Cc1ccc(Cl)cc1 | 37.3% (active)
O=C(COc1ccccc1)Nc1ccc2[nH]ncc2c1 | -11.3% (inactive)
Cc1ccc(CS(=O)(=O)CCC(=O)NCCN2CCCCC2C)cc1 (stereo not given) | 96.5% (active)
CS(=O)(=O)c1ccc2nc(NC(=O)c3ccc(NS(=O)(=O)c4ccc(F)c(F)c4)cc3)sc2c1 | -2.4% (inactive)
N#C/C(=C(/O)c1ccc([N+](=O)[O-])cc1)c1nc2ccccc2[nH]1 | 3.7% (inactive)
Cc1cc(/C=C2/C(=O)NN(c3ccccc3)C2=O)c(C)n1-c1cccc(O)c1 | -15.4% (inactive)
Oc1nc(Nc2ccccc2)sc1/C=C1\C=Nc2ccccc21 | -13.5% (inactive)
Clc1ccc(N/N=C/c2ccncc2)cc1Cl | -40.8% (inactive)
CC(NC(=O)c1ccc2ccccc2n1)c1ccccc1 (stereo not given) | -34.3% (inactive)

SMILES | inhibition
Cc1ccc(C(=O)NNC(=S)NC(=O)c2ccc(Cl)cc2)cc1 | 31.1% (inactive)
Cc1nc2nc[nH]n2c(=O)c1CC(=O)O | 14.8% (inactive)
O=C(N/N=C/c1c(O)n(Cc2ccccc2)c(=O)c2ccccc12)c1cccnc1 | -5.8% (inactive)
C=CCn1c(=O)c2c3c(sc2n2c(Nc4ccc(C(=O)OCC)cc4)nnc12)CCCC3 | -30.7% (inactive)
O=C(Nc1ccc(Cn2cccn2)cc1)c1ccc(COc2ccccc2Br)cc1 | 60.2% (inactive)
CCOC(=O)CC1C(=O)NCCN1c1nc2c(C)cccn2c(=O)c1/C=C1\SC(=S)N(CC(C)C)C1=O (stereo not given) | 32% (active)
COc1ccc2nc(NC(=O)C3CCCN(S(=O)(=O)c4cccc5nonc45)C3)sc2c1 (stereo not given) | -1.6% (inactive)
O=C(CSc1nnc(Cn2nnc3ccccc32)o1)N(Cc1ccc(F)cc1)c1ccccc1 | 37.1% (inactive)
Cc1ccccc1C(CC(=O)c1cccs1)C(C#N)C#N (stereo not given) | 85.2% (active)
COc1ccccc1C(=O)NCCC(=O)NCCOc1ccccc1 | 7.7% (inactive)
CCCN1C(=O)/C(=C/c2c(N3CCNC(=O)C3CC(=O)OC)nc3c(C)cccn3c2=O)SC1=S (stereo not given) | 6.9% (inactive)
Cc1cc(C)c(NC(=O)COC(=O)c2cc([N+](=O)[O-])ccc2N2CCOCC2)c(C)c1 | -25.6% (inactive)
CC(=O)c1ccc(N2CCN(C(=O)C(=O)c3cn(CC(=O)N4CCCCCC4)c4ccccc34)CC2)cc1 | -25.9% (inactive)
O=S(=O)(NN1CCOCC1)c1ccc(Cl)s1 | -37.6% (inactive)
O=C(NCc1cccc(C(F)(F)F)c1)C1CC(c2cccc(F)c2)=NO1 (stereo not given) | -5% (inactive)
Cc1ccc2nc(Cl)c(/C=C/C(=O)c3ccco3)cc2c1 | -0.1% (inactive)
COc1ccc(C(=O)Nc2sc3c(c2C(=O)O)CC(C)(C)OC3)cc1 | -23.2% (inactive)
O=C(CSc1nnc(CNC(=O)c2c(F)cccc2F)o1)NCc1ccccc1 | -29.1% (inactive)
CCSc1nnc(NC(=O)c2cccc(S(=O)(=O)N(C)c3ccccc3)c2)s1 | -5.2% (inactive)
CCCCNC(=O)[C@@H]1CSC2c3ccccc3C(=O)N21 (stereo not given in full) | -0.2% (inactive)
O=C(NCCCCc1ccccc1)Nc1ccc(F)cc1 | -30.8% (inactive)
COc1ccc(-n2cc(CNC3CCN(C)CC3)c(-c3cccc(F)c3)n2)cc1 | 14.5% (inactive)
CC1CCCN(S(=O)(=O)c2ccc3oc(=O)ccc3c2)C1 (stereo not given) | -39.5% (inactive)
Cc1cccc(/N=C/c2c(O)ccc3oc4c(c23)CCCC4)n1 | 3.8% (inactive)
COc1ccccc1/C=N/N(C(C)=O)c1nc(-c2ccc(F)cc2)cs1 | 9.4% (inactive)

Source: PubChem BioAssay AID1578 (Sanford-Burnham Center for Chemical Genomics, 2009)
